Shown are actives, neighbours in structure and some others; about 1% of the full set was active somewhere.
TRPML1 inh: qHTS for Inhibitors of the Human Mucolipin Transient Receptor Potential 1 (TRPML1); TRPML1-inducible cells, Ca2+ dye fluorescence, FDSS; active compounds read low; inhibition of EC80 agonist-evoked calcium signal; AID 624415, 2012; actives 0.02% (n = 390,000); Mucolipin-1 (Homo sapiens), Q9GZU1; activity change, negative = inhibition, % (test concentration not listed); in the data active = activity change below about -50%; inconclusive = between about -30% and that limit;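 also: stimulus is agonist 54-4 at its EC80 concentration; % is scaled to controls: 0 for no effect and ±100 for the full control effect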
Target sequence (Q9GZU1 whole entry, looked up): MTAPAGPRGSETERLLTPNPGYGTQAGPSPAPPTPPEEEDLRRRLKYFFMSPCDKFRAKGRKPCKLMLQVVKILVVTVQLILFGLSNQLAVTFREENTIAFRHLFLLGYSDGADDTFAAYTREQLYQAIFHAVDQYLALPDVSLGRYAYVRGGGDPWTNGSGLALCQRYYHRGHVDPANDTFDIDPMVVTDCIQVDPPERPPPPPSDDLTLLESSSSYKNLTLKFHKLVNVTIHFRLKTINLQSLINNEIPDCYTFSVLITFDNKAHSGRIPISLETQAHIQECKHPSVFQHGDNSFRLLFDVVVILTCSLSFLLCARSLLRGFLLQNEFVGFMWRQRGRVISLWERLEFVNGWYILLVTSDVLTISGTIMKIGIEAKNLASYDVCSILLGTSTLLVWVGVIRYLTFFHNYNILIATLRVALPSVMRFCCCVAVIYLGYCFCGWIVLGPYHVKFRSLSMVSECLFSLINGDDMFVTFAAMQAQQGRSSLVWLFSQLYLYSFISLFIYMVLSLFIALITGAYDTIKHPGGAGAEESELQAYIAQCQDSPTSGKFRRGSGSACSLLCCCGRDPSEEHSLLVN
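TRPML1-DL cells, Tet-induced overnight (~16 h, 37 °C) at 1,500 cells/well, were loaded with Ca8 no-wash dye plus quencher for 45-90 min at room temperature. Compounds were pinned during FDSS kinetic reading; agonist 54-4 at EC80 (4 uM final) then added.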
PTAP TSG101 blk: qHTS Assay for Iinhibitors of HIV-1 Budding by Blocking the Interaction of PTAP/TSG101 | Fluorescence polarization, FITC-PTAP peptide / Tsg101 binding | 340,000 tested, under 10 active | Tumor susceptibility gene 101 protein (Homo sapiens), Q99816 | Potency, µM (series often up to 115 µM), for the others: at the highest dose activity change, negative = inhibition, most hits filed as inhibitors; active = well fitted inhibition curve with a large enough effect in the main read-out, with a control signal flat, not every such curve was filed as active; inconclusive = small, poorly fitted or top-dose-only effect, or effect the other way, or a change in a side signal; inactive = no such curve, though single readings can be large or run the other way; also: potency is read from the fitted curve at half-maximal effect; % of control where 0% means no effect
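Fluorescence polarization binding of Tsg101 binding domain (10 uM final) to FITC-labeled PTAP peptide (50 nM final) in HEPES pH 7.5 buffer with NaCl, Tween 20, EDTA, TCEP. Compounds added before peptide; binding 20 min at RT.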
TRPML1 ag: qHTS for Agonists of the Human Mucolipin Transient Receptor Potential 1 (TRPML1); Mucolipin-1 (Homo sapiens), Q9GZU1; TRPML1-expressing cells, Ca2+ dye fluorescence, FDSS; actives 0.12% (n = 410,000); activation, % (concentration not given with the values); in the data active = activation above about 50%; inconclusive = mostly about 30% to 49%; also: 0% is about no effect
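Agonist activity was taken from a 110 s kinetic Ca2+ dye read on the FDSS after pinning compounds onto TRPML1-DL cells. The cells were seeded at 1,500/well with Tet inducer, incubated about 16 h, then dye-loaded at room temperature.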
hERG WT inh: qHTS for Inhibitors of KCHN2 3.1: Wildtype qHTS | AID 720551, 2013 | actives 0.37% (n = 340,000) | activity change, % at 1.84 µM | U2OS, BacMam KCNH2, thallium flux FluxOr; active compounds read low | Voltage-gated inwardly rectifying potassium channel KCNH2 (Homo sapiens), Q12809;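 active = maximum activity change below -70%; inconclusive = maximum activity change between -70% and -50%; inactive = maximum activity change above -50%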; also: % is scaled to controls: 0 for no effect and ±100 for the full control effect
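U2OS cells were transduced with wild-type KCNH2 virus (2.03 x 10^8 / mL) for 4 h at room temperature, then cultured overnight at 37 C. Thallium flux was read with FluxOr dye. Rate constants were normalized to DMSO controls.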
KCNH2 3.1 block: qHTS for Inhibitors of KCHN2 3.1: Mutant qHTS; Potassium voltage-gated channel subfamily H member 2, brain isoform KCNH2 3.1 (human); U2OS KCNH2 3.1, thallium flux FluxOr; active compounds read low; activity change, % (tested at about 1.8 µM); actives 0.95% (n = 340,000); AID 720553, 2013;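 active = maximum activity change below -70%; inconclusive = maximum activity change from -70% to -50%; inactive = maximum activity change above -50%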;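 also: thallium influx rate constant from kinetic fluorescence after stimulation buffer; % is scaled to controls: 0 for no effect and ±100 for the full control effect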
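Measured as rate of thallium-driven FluxOr signal in transduced U2OS cells carrying the 3.1 channel, read kinetically for 2 min upon stimulation; values are rate constants scaled to DMSO control wells.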
GRP78 ERSR act: qHTS for Inducers of the Endoplasmic Reticulum Stress Response (ERSR) in Human Glioma: qHTS; U87-MG GRP78 promoter luciferase reporter, 16 h; Potency, µM, for the others: at the highest dose activation, usual class: activators; actives 0.02% (n = 420,000); active = well fitted activation curve with a large enough effect; inconclusive = small, poorly fitted or top-dose-only effect; inactive = no such curve, though single readings can be large or run the other way; also: potency is read from the fitted curve at half-maximal effect; series mostly up to about 76 µM; % of control where 0% means no effect; nearly all actives have a fitted effect of over 35% in size
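ERSR induction read as luciferase luminescence (Bright-Glo, 10 min at room temperature) in stably transfected human U87-MG glioma cells exposed to compounds for 16 h, using GRP78 as sensor.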
* marks the source's active call; other numbers are inactive results; ? = inconclusive; . = not tested or not shown.

SMILES | TRPML1 inh | PTAP TSG101 blk | TRPML1 ag | hERG WT inh | KCNH2 3.1 block | GRP78 ERSR act
CC(=O)c1ccc(F)c(-c2cc(C)cc3c2OC(CNC(=O)c2cnc4ccccn4c2=O)C3)c1 (stereo not drawn) | . | . | . | . | . | -0.3%
Cc1cc(C)cc(C(=O)NCc2nc(-c3cccc(NC(=O)c4ccccn4)c3)oc2C)c1 | . | . | . | . | . | -2.4%
CCOc1ccc2nc(N3CCC(C(=O)N4CCN(C(=O)c5ccco5)CC4)CC3)sc2c1 | 10.7 | -5.8% | 1.2 | -34.6 | -76.6* | 0.6%
COc1ccccc1-c1ccnc(-n2ncc(C(=O)NCC3(N4CCOCC4)CCCC3)c2C)n1 | . | . | . | . | . | 2.6%
CCCNC(=O)c1ccc(N2CCC3(CC2)CC(c2ccccc2)=NO3)c(N)c1 | 28.2 | -3.6% | 0.0 | -4.4 | -2.3 | -4.9%
O=C(Nc1ccc2c(c1)nc1n2CCN(Cc2ccccc2)C1)NC1CCCCC1 | 4.8 | 1.0% | 0.3 | -15.2 | -84.9* | -1.5%
COc1ccc(C)cc1NC(=O)Nc1ccccc1 | 87.9 | -4.5% | -0.2 | -136.9* | -134.5* | 7.3%
COc1ccc(C(=O)Nc2ccnc(-c3cccnc3)n2)cc1 | -19.5 | -3.3% | 1.6 | 0.5 | -17.8 | 1.2%
CCN1C(=S)SC(=O)C1=C1C=C(C)N(Cc2ccco2)C(C)=C1 | -5.7 | 3.0% | 59.2* | -11.6 | -3.1 | -6.2%
CCOc1ccc(CN2CCN(Cc3nc(C(C)C)cs3)CC2CCO)cc1 (stereo not drawn) | 1.7 | -2.4% | -0.4 | . | -96.1* | -4.7%
COc1ccc(N=Cc2sc(O)c3ccccc23)cc1 | -29.3 | ? | 84.4* | -20.4 | -18.5 | 1.8%
Cc1onc(-c2c(Cl)cccc2Cl)c1C(=O)N1CCN(Cc2ccccc2)CC1 | 1.7 | -0.3% | 1.3 | -18.0 | -3.4 | -4.5%
O=C(CC1SC(=Nc2ccc(OC(F)F)cc2)N(CCN2CCOCC2)C1=O)Nc1ccc(F)cc1F (stereo not drawn) | 9.8 | -6.4% | 1.5 | -101.3* | -113.6* | -2.5%
COc1cc(Cl)c(CN2CCOc3ccc(CN4CCCCC4CO)cc3C2)cc1OC (stereo not drawn) | . | . | . | . | . | -4.1%
Cc1ccc(NC(=O)CSc2nnc(-c3ccncc3)n2N)cc1C | 15.0 | -7.8% | -0.4 | -204.3* | -7.2 | -0.2%
CC(C)CNC(=O)CCCc1c[nH]c2ccccc12 | -11.0 | -11.4% | 1.6 | -70.4* | -11.5 | -2.4%
Cc1nn(C)c(Cl)c1CN1CCOc2ccc(CN3CCC(Oc4cccnc4)CC3)cc2C1 | . | . | . | . | . | -5.7%
COC(=O)c1cc(S(=O)(=O)NCC2CCN(Cc3ccc(C)cc3)CC2)c[nH]1 | -1.1 | -3.3% | -0.2 | -26.3 | -76.1* | 4.5%
COc1ccc2c(c1)CCc1cnc(-n3ncc(C(=O)N4CCN(CCO)CC4)c3C3CC3)nc1-2 | . | . | . | . | . | -0.4%
O=C(Nc1nnc(S(=O)(=O)N2CCCCCC2)s1)c1ccccc1Cl | -16.6 | -3.6% | -0.4 | -3.8 | -76.2* | 0.4%
COc1ccccc1CN1CCCC(n2cc(C(=O)N3CCCCC3)nn2)C1 (stereo not drawn) | . | . | . | . | . | -4.4%
COc1ccc(Cl)cc1Nc1ncnc2c1c(-c1ccccc1)cn2-c1ccccc1 | -0.1 | . | 0.0 | . | . | -2.9%
CC(NC(=O)c1cccnc1)c1nnc2n1CCN(Cc1ccc(-c3ccccc3Cl)o1)CC2 (stereo not drawn) | . | . | . | . | . | -1.3%
CCCCC(CC)C(=O)Nc1cc(C(=O)NCCC)ccc1N1CCC2(CC1)CC(c1cccc(Br)c1)=NO2 (stereo not drawn) | 2.3 | -1.2% | -1.0 | -84.2* | ? | -4.6%
NC(=S)NNC(=O)Nc1cccc(Cl)c1 | 20.8 | -6.1% | 0.0 | 15.2 | 11.2 | -6.2%

Screening results as filed in PubChem BioAssay.
